Reference: PubChem BioAssay AID1814 (Broad Institute, 2009)
In all, about 300,000 compounds went through this assay and about 22,000 (7.3%) were called active. Roughly 2% stayed inconclusive and do not appear here. No stated cut-off is given here; in the data, active means activity score below about -60%; inconclusive means mostly about -28% to -61%; inactive means positive scores. The full list was thinned out, with actives kept by preference.

Assay: Activators working through SNCA 5'UTR binding (MLPCN) (AID 1814)
Conditions: alpha-synuclein 5'UTR reporter, activators screen; stronger effect = lower value; tested at 7.5 µM

SMILES	activity score
N#CC1=C(N)Oc2c(c(=O)oc3ccccc23)C1c1ccccc1OC(=O)c1cccs1 (stereo not given)	-63% (active)
Cc1nc2ccc(N3CCN(C)CC3)cc2nc1C	-72% (active)
c1ccc2sc(C3CCCNC3)nc2c1 (stereo not given)	-63% (active)
COc1cccc(-c2nc3ccc(N4CCN(C)CC4)cc3[nH]2)c1	68.9% (inactive)
CCCCCn1c(=O)c(C(=O)Nc2c(C)n(C)n(-c3ccccc3)c2=O)c(O)c2ccccc21	-108% (active)
O=Cc1cn(Cc2ccc(F)cc2Cl)c2ccccc12	61.1% (inactive)
C/C(=N/O)c1ccc2ccc3ccccc3c2c1	-104% (active)
O=C(Nc1cccc2ccccc12)N1CCC2(CC1)OCCO2	-71.1% (active)
c1cc2c(cc1[C@H]1OC[C@H]3[C@@H]1CO[C@@H]3c1ccc3c(c1)OCO3)OCO2	72.8% (inactive)
CCOc1ccc(-c2cc(C)[n+](CCN(CC)CC)c(-c3ccc(OCC)cc3)c2)cc1	95.2% (inactive)
CN(C)C(=O)Oc1ccc2c(c1)O/C(=C\c1ccccc1)C2=O	-101% (active)
O=C1NC(=O)N(CCc2ccc(F)cc2)C(=O)/C1=C/C=C/c1ccccc1	-115% (active)
CN(C)CC1Oc2ccccc2OC1(O)c1ccccc1 (stereo not given)	-101% (active)
CC(C)(C)c1ccc(OC(=O)N2CCCCC2)cc1	-192% (active)
CCCCCCCCCCCCn1ccc(=N)cc1	104% (inactive)
